# PNC assembly inh – blocks assembly of the perinucleolar compartment. PC3M PTB-GFP, PNC prevalence imaging, 16 h; stronger effect = lower value. activity change (PNC), negative = inhibition, % at 10 µM. 140,000 tested, 3.1% active. AID 2417;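 active = readout at or below -70, meaning at least 70% loss of cells showing the perinucleolar compartment, a nuclear body marking cancer cells; inconclusive = readout between -30 and a set limit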;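 also: plate controls were DMSO wells for no effect and camptothecin positive control wells for full effect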
#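 Compounds are pinned in duplicate onto adhered PC3M cells stably expressing GFP-tagged PTB and incubated 16 h at 37 C. Cells are then fixed, nuclei stained with Hoechst, and PNC-positive cells counted.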
# Luc counter – blocks Kinase-Glo luciferase, a counter-screen artifact. Q27757. Kinase-Glo luciferase, ATP luminescence, 8 min. Potency, µM (highest dose often 38.3 µM), inactives show at the highest dose activity change, negative = inhibition, usual class: inhibitors. 200,000 tested, 0.28% active; active = well fitted inhibition curve with a large enough effect; inconclusive = small, poorly fitted or top-dose-only effect; also: potency is read from the fitted curve at half-maximal effect; nearly all actives have a fitted effect of over 60% in size
#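 Light output from Kinase-Glo luciferase with luciferin and 10 uM ATP in 50 mM imidazole pH 7.2, KCl, MgCl2, Tween 20, BSA; compound pin-delivered, 8-min ambient incubation, then luminescence read.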
# ALDH1A1 inh – blocks purified human ALDH1A1 activity | Potency, µM (doses to about 75.3 µM), without a hit: top-dose activity, negative = inhibition, actives largely listed as inhibitors | 220,000 tested, 7.3% active | Purified ALDH1A1, NADH fluorescence, propionaldehyde substrate | P00352;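 also: potency is read from the fitted curve at half-maximal effect; plate controls were no enzyme wells and a reference inhibitor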
# Target sequence (P00352 whole entry, looked up): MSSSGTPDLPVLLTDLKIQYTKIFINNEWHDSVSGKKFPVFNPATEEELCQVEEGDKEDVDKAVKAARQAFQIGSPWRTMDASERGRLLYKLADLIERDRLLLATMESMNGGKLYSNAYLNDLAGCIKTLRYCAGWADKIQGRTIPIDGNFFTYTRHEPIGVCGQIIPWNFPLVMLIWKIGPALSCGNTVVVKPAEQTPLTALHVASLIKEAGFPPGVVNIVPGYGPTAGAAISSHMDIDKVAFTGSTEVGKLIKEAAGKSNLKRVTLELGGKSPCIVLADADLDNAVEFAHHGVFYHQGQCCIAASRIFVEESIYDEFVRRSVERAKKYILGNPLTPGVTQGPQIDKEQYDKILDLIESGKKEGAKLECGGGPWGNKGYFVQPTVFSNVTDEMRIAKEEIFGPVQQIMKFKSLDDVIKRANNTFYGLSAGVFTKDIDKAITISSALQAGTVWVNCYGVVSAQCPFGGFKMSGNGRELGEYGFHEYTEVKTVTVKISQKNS
# LMNA splice mod – changes lamin A minigene splicing in HeLa cells; 200,000 tested, 0.01% active; AID 1487; HeLa LMNA splicing GFP/RFP minigene ratio, 48 h; Potency, µM (highest dose often 46.1 µM), inactives show at the top dose ratio change, negative = inhibition, hits mostly inhibitors; active = well fitted inhibition curve with a large enough effect in the signal ratio, with a control signal flat, not every such curve was filed as active; inconclusive = small, poorly fitted or top-dose-only effect, or effect the other way, or a change in a side signal; the % refers to the signal ratio; also: potency is read from the fitted curve at half-maximal effect
#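 S3 HeLa cells stably expressing lamin A-EGFP splicing minigene plus DsRed2, 600 cells/well, 48 h compound exposure at 37C. Laser-scanning cytometry; analysed as GFP (500-530 nm)/RFP (575-640 nm) total intensity ratio; 0.5% DMSO vehicle.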
# HPGD inh – HPGD (human) dehydrogenase inhibition; P15428; purified HPGD, NADH fluorescence kinetic, PGE2 substrate; Potency, µM, for the others: top-dose activity change, negative = inhibition, usual class: inhibitors; 150,000 tested, 4.3% active; also: potency is read from the fitted curve at half-maximal effect
#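 20 nM HPGD preincubated 15 min at room temperature with compound in 50 mM Tris-HCl pH 8, 0.01% Tween 20. Started with 1 mM NAD+ and 30 uM prostaglandin E2; NADH fluorescence (360/450 nm) read 5 times over 30-s intervals, last minus first.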
# Starred values were filed as active, the others as inactive; ? = inconclusive; nt = not tested or not shown; [ ] = dose if it differs, or a comment. A selection: hits, their analogues and other compounds. The true share with any hit is near 10%. Unless noted, calls follow the shape of the dose curve; as a rule, active = well fitted inhibition curve with a large enough effect (not every such curve was filed as active); inconclusive = small, poorly fitted or top-dose-only effect, or another doubt; inactive = no such curve, though single readings can be large or run the other way. Unless noted, % is scaled to controls: 0 for no effect and ±100 for the full control effect.
SMILES,PNC assembly inh,Luc counter,ALDH1A1 inh,LMNA splice mod,HPGD inh
O=C1CC(c2ccco2)Cc2nc(N3CCc4ccccc4C3)ncc21 (stereo not given),-19,11%,13µM*,?,?
O=C(CN1CCN(C(c2ccccc2)c2ccccc2)CC1)Nc1ccc(N2CCOCC2)cc1,nt,0%,-5%,-3%[46 µM],nt
COCCNC(=S)NNc1ccccc1[N+](=O)[O-],nt,-2%,25µM*,nt,nt
CCOC(=O)c1c(-c2ccc(F)cc2)csc1NC(=O)c1c(-c2ccccc2)noc1C,?,2%,?,?,?
CC(=C/c1ccccc1)/C=C1/SC(N2CCOCC2)=NC1=O,-17,-6%,?,-4%,-23%
Cc1cc(NS(=O)(=O)c2ccc(NC(=O)C(C(C)C)N3C(=O)c4ccccc4C3=O)cc2)nc(C)n1 (stereo not given),-88*,2%,-16%,13%,-11%
C=CCn1c(O)c(N=NC(=S)Nc2ccc(OC)cc2)c2ccccc21,-6,3%,?,?,-14%
Cc1nc(C)c(C(=O)Nc2ncc([N+](=O)[O-])s2)o1,nt,?,22µM*,?,nt
CCOC(=O)CSC1=C(C#N)C(c2ccc(F)cc2)C(C(C)=O)=C(C)N1 (stereo not given),-16,-1%,22µM*,11%,-27%
O=C1NC(c2cccc(Br)c2)=N/C1=C\c1ccco1,10,-5%,11µM*,-12%,?
C/C(=C\C(=O)c1ccccc1)Nc1ccc(O)cc1,-25,21%,-12%,-2%,-8%
O=[N+]([O-])c1ccc(NC(=S)N/C(=N/CS(=O)(=O)c2ccccc2)c2ccccc2)cc1,?,6%,28µM*,5%,28µM*
COc1ccc(C(C#N)c2ccc(=O)[nH]n2)cc1 (stereo not given),nt,-1%,?,-8%[46 µM],nt
Cc1cc(NC(=S)Nc2ccc(C)c(Cl)c2)n[nH]1,nt,2%,1.4µM*,nt,nt
Cc1ccc(OCC(=O)OCc2cc(=O)n3c(C)csc3n2)cc1,nt,nt,nt,11%[46 µM],nt
O=c1cc(-c2ccccc2)[nH]c2ccccc12,?,4%,2%,?,13µM*
CCn1c(SCC(=O)Nc2ccc3c(c2)oc2ccccc23)nnc1-c1ccc(N)cc1,?,16%,25µM*,?,?
CCNc1ncc2nc(-c3ccc(F)cc3)c(=O)n(CCC#N)c2n1,nt,-4%,?,nt,?
N#Cc1ccc(N2C(=O)[C@@H]3C(C(=O)C(c4ccccc4)c4ccccc4)=NN[C@@H]3C2=O)cc1,25,0%,?,-10%,0%
Cc1cc(-c2csc(NCc3ccccc3)n2)c(C)n1C,nt,-7%,20µM*,-8%[46 µM],nt
Cn1c(SCC(=O)c2ccccc2)nnc1-c1cnccn1,?,8%,20µM*,-8%,-21%
CCc1ccc(N2CC(C(=O)OCC(=O)NC3CCS(=O)(=O)C3)CC2=O)cc1 (stereo not given),-100*,-2%,-2%,-3%,-20%
O=C(c1csnn1)N1CCC[C@@]2(CCN(Cc3ccccc3)C2)C1,nt,-1%,12%,nt,3%
COc1ccc(NCc2ccccc2[N+](=O)[O-])cc1OC,-10,0%,?,-2%,-6%
Cc1ccc(Cn2nc(C)c(NC(=O)CCCn3nc(C)c([N+](=O)[O-])c3C)c2C)cc1,?,4%,2%,-9%,-5%
O=C(CC(SCc1ccco1)c1ccc(O)cc1)c1cccs1 (stereo not given),49,-2%,13µM*,9%,-13%
O=C(N/N=C/c1ccc2c(c1)OCO2)c1cccs1,15,13µM*,2%,8%,-11%
COc1ccc(NC(=O)CSc2nnc(C)n2Cc2ccccc2)cc1,-1,-2%,-4%,22%,-13%
Clc1ccc2[nH]cc(-c3nnnn3-c3ccc4ccccc4c3)c2c1,-7,8%,9.5µM*,8%,-23%

# Source: PubChem
